Measurements: ChEMBL document CHEMBL3988442, “University of Dundee, Small-Polar-MMV Screening Library” (2021)
Hit rate of the full screen: of about 69,000 compounds, about 950 (1.4%) showed an effect of 50% or more. Only a selection was taken, and strong results are over-represented in it overall.

What follows are molecules tested on Mycobacterium tuberculosis (assay: Cornell M. t heat shock assay; further: in the data most compounds retested in dose-response had high values).
Type: functional, organism-based
Parameters: dose or concentration left out as unconfirmed
In the case of `COCC(=O)N1CCC(c2cc3ncccc3c(O)n2)CC1`, the “Percent Effect” value is reported as 10.22%. In the case of `Cc1cnn(CC(C)NCc2csc(-c3ncccn3)n2)c1` (stereo not given), the “Percent Effect” value is reported as 10.59%. In the case of `CC(C)NC(=O)CC1COC2(CCN(Cc3ccccc3)CC2)C1.O=C(O)C(F)(F)F` (stereo not given), the “Percent Effect” value is reported as -5.683%. In the case of `N#Cc1nc(COc2ccc3c(c2)OCO3)oc1NC1CCCCC1`, the “Percent Effect” value is reported as 5.438%. In the case of `O=C(CCc1cc(O)no1)N1CCC(Cc2ccc(F)cc2)CC1`, the “Percent Effect” value is reported as 4.65%. With `O=C(CN1CCCC(c2ccn[nH]2)C1)N1CCCc2ccccc21` (stereo not given) the “Percent Effect” value was -24.99%. For `O=C(CN1CCOC(CNc2cccnn2)C1)NCc1ccccn1` (stereo not given), the “Percent Effect” value was -12.01%. For `O=C(C1CCCCC1)N1C[C@@H]2CCN(c3cnccn3)C[C@@H]2C1.O=C(O)C(F)(F)F`, the “Percent Effect” value was 23.71%. For `CC(=O)N1CCC[C@@H](NCc2cccc(F)c2)[C@@H]1c1ccc(C)s1.Cl`, the “Percent Effect” value was 4.639%. In the case of `O=C(O)C(F)(F)F.O=C(O)C(F)(F)F.c1cnc(N2CCO[C@H]3CN(CC4CC4)C[C@H]32)nc1`, the “Percent Effect” value is reported as -34.72%. With `Cc1nc(CN2CCCC2Cn2cccn2)nc2ccccc12` (stereo not given) the “Percent Effect” value was 33.45%. In the case of `CNC(=O)CN1CCOCC2(CCCN(CCc3ccccc3)C2)C1.O=C(O)C(F)(F)F.O=C(O)C(F)(F)F` (stereo not given), the “Percent Effect” value is reported as -11.41%. `Cc1nc2ccccc2nc1CN(C)CC1CCCN1c1cccnn1` (stereo not given) was tested, and the “Percent Effect” value was 18.99%. `O=C(Cc1cccc(Cl)c1)N[C@@H]1CCNC[C@H]1O` was tested, and the “Percent Effect” value was -8.967%. With `Cl.c1cnc(Nc2cc(CCC3CCCNC3)ccn2)cn1` (stereo not given) the “Percent Effect” value was 5.615%. With `CCCn1ncc(-c2ccnc(NC3CCSC3)n2)c1C` (stereo not given) the “Percent Effect” value was -0.2299%. `Cc1cccc(CN2C(=O)CC[C@@H]3[C@H]2CCN3Cc2ccc(C)s2)n1.O=C(O)C(F)(F)F.O=C(O)C(F)(F)F` was tested, and the “Percent Effect” value was 6.515%. `O=C(O)C(F)(F)F.O=C1CC[C@H]2[C@H](CCN2c2ncccn2)N1c1ccccc1` was tested, and the “Percent Effect” value was 21.09%. With `Cc1cnnn1Cc1ncn2c1CN(Cc1cccs1)CCC2.O=C(O)C(F)(F)F` the “Percent Effect” value was 1.772%. With `O=C(c1ncccn1)N1C[C@@H]2COC[C@]2(COc2cccnc2)C1` the “Percent Effect” value was 26.01%. In the case of `CCCc1cc(=O)[nH]c(-c2cccc(CN3CCCCCC3)c2)n1`, the “Percent Effect” value is reported as -11.64%. `NC(=O)c1ccc(CNC(=O)Nc2cn[nH]c2)cc1` was tested, and the “Percent Effect” value was -17.84%. `CC1c2ncc(CNC(=O)C3CC3)n2CCN1CC1CCC1.O=C(O)C(F)(F)F` (stereo not given) was tested, and the “Percent Effect” value was -0.1216%. For `CCc1cnc(N)nc1NCc1ccc(OC)c(OC)c1`, the “Percent Effect” value was 5.948%. In the case of `c1ccc(-c2nc(CNCC3CCCN3c3cccnn3)co2)cc1` (stereo not given), the “Percent Effect” value is reported as 102.8%. For `CCS(=O)(=O)N1CC(=O)N(CCCc2ccccc2)CC(O)C1` (stereo not given), the “Percent Effect” value was -6.774%. `CC(C)Oc1cccc(CNC(Cc2ccsc2)c2nccs2)c1.Cl` (stereo not given) was tested, and the “Percent Effect” value was 2.523%. For `Cl.NCCc1cc(N2CCOCC2)nc(NC2CC2)n1`, the “Percent Effect” value was -1.001%. `CCc1cnc(CN(C)C2CCN(CCc3cccs3)C2)o1` (stereo not given) was tested, and the “Percent Effect” value was -5.267%. For `Cl.N[C@@H](Cc1ccccc1)c1nnc(S(=O)(=O)Cc2ccc(Cl)cc2)o1`, the “Percent Effect” value was -31.2%. For `Cc1nc[nH]c1CN1C[C@@H]2CC[C@H](C1)N(C(=O)c1cnn(C)c1)C2`, the “Percent Effect” value was -6.364%. In the case of `COCc1ccccc1CNc1nnc(C)c(C)c1C#N`, the “Percent Effect” value is reported as 28.24%. For `O=C(O)C(F)(F)F.O=C(O)C(F)(F)F.O=C(O)C(F)(F)F.c1ccc(N2CC3(CCN(Cc4cccnc4)C3)C2)nc1`, the “Percent Effect” value was -1.371%. For `CNC(=O)[C@H]1C[C@@H]2CN(Cc3cccnc3OC)C[C@@H]2N1C(C)=O.O=C(O)C(F)(F)F.O=C(O)C(F)(F)F`, the “Percent Effect” value was -6.106%. In the case of `Cc1cc(C)n(CC2CCCN2CC(=O)Nc2nncs2)n1` (stereo not given), the “Percent Effect” value is reported as -43.1%. `CCCN1CCN(C(=O)Cn2nc(C(F)(F)F)c(Br)c2C2CC2)CC1` was tested, and the “Percent Effect” value was -16.27%. With `Cc1nc(COC[C@@H]2CC[C@H]3[C@H](CCN3c3ncccn3)O2)cs1.O=C(O)C(F)(F)F` the “Percent Effect” value was 3.819%. For `CO[C@@H]1CCN(Cc2ccoc2)[C@H]1Cc1ccccc1.O=C(O)C(F)(F)F`, the “Percent Effect” value was 14.91%. For `COCCN(C/C=C/c1ccccc1)Cc1ncc[nH]1`, the “Percent Effect” value was 14.48%. With `CC(=O)N1CCCC1c1cccc(Cc2ccccc2F)n1` (stereo not given) the “Percent Effect” value was -21.24%. `COC[C@]12COC[C@H]1CN(Cc1ccc3c(c1)OCO3)C2.O=C(O)C(F)(F)F` was tested, and the “Percent Effect” value was -2.808%. With `Cn1cnc(S(=O)(=O)N2CCOCC2)c1Cl` the “Percent Effect” value was -1.938%. In the case of `CC(C)Cn1ccnc1CNC(=O)NC(C)(C)c1nccs1`, the “Percent Effect” value is reported as -19.09%. `O=C(N[C@@H]1CN(Cc2ccoc2)C[C@@H]2CCCO[C@@H]21)C1CCC1` was tested, and the “Percent Effect” value was 51.5%. With `O=C(O)C(F)(F)F.O=C(O)C(F)(F)F.c1ccc(CN2CCn3c(Cn4cncn4)cnc3C2)nc1` the “Percent Effect” value was 0.3776%. With `COCCn1cc2c(n1)C(CNC(=O)c1cc(C)[nH]c1C)OCC2` (stereo not given) the “Percent Effect” value was 38.13%. For `Cc1cnc(CN(C)C2CCN(CC(=O)Nc3nncs3)C2)o1.O=C(O)C(F)(F)F` (stereo not given), the “Percent Effect” value was -4.89%. With `Cc1cccc(CC(=O)N2CCN(c3nccn3C)CC2)c1.Cl` the “Percent Effect” value was -13.18%. For `Cc1nc(C2CCNC2)nc2c1CCC(=O)N2CC(C)C.Cl` (stereo not given), the “Percent Effect” value was -0.8245%. For `O=C(c1cccc2cccnc12)N1CC[C@@]2(CCCO2)[C@@H](O)C1`, the “Percent Effect” value was 50.53%. In the case of `COc1cc2c(cc1CNC(Cc1cccs1)c1nccs1)OCCO2.Cl` (stereo not given), the “Percent Effect” value is reported as 2.723%. With `CCn1ccc(-c2cc(C(=O)O)n3nc(C)c(Cl)c3n2)n1` the “Percent Effect” value was 6.637%. `Cc1nn(C)c(C)c1S(=O)(=O)NCCn1ccc(-c2cccs2)n1` was tested, and the “Percent Effect” value was -25.61%. For `Cc1ccc(CN2CCC3(CC2)CCN(C(=O)c2cccnc2)C3)o1.O=C(O)C(F)(F)F`, the “Percent Effect” value was 41.04%. In the case of `Cc1cc(C[C@@H]2CCC[C@H]2NCc2cc(F)ccc2F)on1.O=C(O)CC(O)(CC(=O)O)C(=O)O`, the “Percent Effect” value is reported as -16.01%. For `c1ccc(Oc2cccc(OC34CCCN(CC3)C4)c2)cc1` (stereo not given), the “Percent Effect” value was 91.1%. In the case of `NC1(c2nc(-c3ccccc3)cc(=O)[nH]2)CCCCC1`, the “Percent Effect” value is reported as 0.6123%. In the case of `OCc1ccc(CN(CCCn2ccnc2)Cc2ccncc2)o1`, the “Percent Effect” value is reported as -4.525%. With `Cc1noc(C)c1C(=O)N[C@@H]1CCC[C@@H](Oc2ccccc2)[C@@H]1O` the “Percent Effect” value was 10.41%. With `CCOCC1CN(CC2CCC2)Cc2nnn(CC3CC3)c21` (stereo not given) the “Percent Effect” value was 57.51%. `CSCCC1c2nc[nH]c2CCN1Cc1cc(Cl)ccc1O` (stereo not given) was tested, and the “Percent Effect” value was 106.2%. With `COC(=O)N1CCC(Nc2cccc(F)c2C#N)CC1` the “Percent Effect” value was 83.06%. `c1ccc(OCc2ccncc2)c(CNC2CCc3ncnn3C2)c1` (stereo not given) was tested, and the “Percent Effect” value was 14.47%. `Cc1cnn(CCNCc2csc(-c3ccco3)n2)c1` was tested, and the “Percent Effect” value was 52.61%. In the case of `Cc1noc(C)c1CN1CCC2(CC1)C(c1cnn(C)c1)CC(=O)N2C.O=C(O)C(F)(F)F` (stereo not given), the “Percent Effect” value is reported as 38.42%. `Cc1cc2nc(C(C)C)cc(NCCc3cccn3C)n2n1` was tested, and the “Percent Effect” value was 51.31%. For `CCNc1ncc(C(=O)N2CCOC(CCCC(C)C)C2)cn1` (stereo not given), the “Percent Effect” value was 101.8%. `c1cnnc(N2CCCC2CNCc2nc3ccccc3o2)c1` (stereo not given) was tested, and the “Percent Effect” value was 103.1%. In the case of `Cc1nn(C)cc1-c1cncn1CCN(C)C1CCCC1.Cl`, the “Percent Effect” value is reported as 1.181%. `CC(=O)N1CCN(Cc2ccc(C)o2)CC2(CC(=O)N(C)C2)C1.O=C(O)C(F)(F)F` (stereo not given) was tested, and the “Percent Effect” value was -2.414%. With `CC(C)Oc1cccc(CN2CCC(C(C)N3CCOCC3)CC2)c1` (stereo not given) the “Percent Effect” value was 91.46%. `O=C(Nc1ccc(N2CCCC2)nc1)N1CCc2sccc2C1` was tested, and the “Percent Effect” value was 0.2913%. With `CCCc1ccc(OC23CCCN(CC2)C3)c(OC)c1` (stereo not given) the “Percent Effect” value was 85.22%. With `Cc1ccc(S(=O)(=O)Nc2ccc(N3CCSCC3)c(C(=O)O)c2)s1` the “Percent Effect” value was -1.51%. In the case of `COC1CN(C(=O)COC(C)=O)CCC(=O)N(C)c2ccccc21` (stereo not given), the “Percent Effect” value is reported as 45.97%. For `COCCCN(CCOC)Cc1nc2c(cnn2C)c(=O)[nH]1`, the “Percent Effect” value was 18.48%. In the case of `COc1ccccc1OCCC(=O)N1CCCCC1c1nccs1` (stereo not given), the “Percent Effect” value is reported as -0.6566%. With `COCC(=O)N1C[C@@H](OCc2ccncc2)[C@@H]2OCCC[C@@H]21.O=C(O)C(F)(F)F` the “Percent Effect” value was -15.14%. In the case of `Cc1nc(CN(C)C2CCN(Cc3nc4ccccc4s3)C2)no1` (stereo not given), the “Percent Effect” value is reported as -21.16%. For `CC(C)CCN1C[C@H]2C[C@H](C(=O)Nc3ccccc3)[C@@H](C1)O2.O=C(O)C(F)(F)F`, the “Percent Effect” value was -19.48%. With `O=C(O)C(F)(F)F.O=C(c1ccco1)N1CC2(CCNCC2)c2cc(Cl)ccc21` the “Percent Effect” value was -24.85%. With `Cc1csc2c(N3CCNC(C(=O)Nc4ccc(F)cc4)C3)ncnc12` (stereo not given) the “Percent Effect” value was 27.39%. With `CCOC1COC2(CCN(CC3CC3)CC2)C1.O=C(O)C(F)(F)F` (stereo not given) the “Percent Effect” value was -11.36%. `Cc1nc(CN2CCCC(N(C)CCc3cccs3)C2)no1` (stereo not given) was tested, and the “Percent Effect” value was 86.93%. With `CN1Cc2cc(F)ccc2N(CC(O)C(F)(F)F)CCC1=O` (stereo not given) the “Percent Effect” value was 54.29%. For `CN(C)CCOCC1CN(Cc2ccccn2)Cc2nnn(C)c21.O=C(O)C(F)(F)F.O=C(O)C(F)(F)F.O=C(O)C(F)(F)F` (stereo not given), the “Percent Effect” value was -27.07%. In the case of `COc1ccc(CN(Cc2cccnc2)CC2CCCO2)c(OC)c1.O=C(O)CC(O)(CC(=O)O)C(=O)O` (stereo not given), the “Percent Effect” value is reported as 5.923%. With `CCN1CCc2nc(N3CCOCC3)nc(NC(C)C)c2C1` the “Percent Effect” value was 8.22%. In the case of `CCc1nnc2n1CC(CNCc1nc(C)c(C)o1)CC2` (stereo not given), the “Percent Effect” value is reported as -15.23%. `O=C1CN(C(=O)c2ccc(F)cc2)CC(O)CN1Cc1cccs1` (stereo not given) was tested, and the “Percent Effect” value was 62.26%.
